Results taken from PMC5540273 (PLoS ONE, 2017).

How the values were obtained:
Settings in all cases: concentration: 1 μM, replicates: in singlicate; n = 1
[1] = test system: PAK6
[2] = test system: PAK7
[3] = test system: T1, PCTK1
T1 construct: gene CDK16

[4] = test system: T2, PCTK2
T2 construct: gene CDK17

[5] = test system: T3, PCTK3
T3 construct: gene CDK18

[6] = test system: PDGFRA
[7] = test system: PDGFRB
[8] = test system: PDPK1
[9] = test system: PFTAIRE2
[10] = test system: T4, PFTK1
T4 construct: gene CDK14

[11] = test system: PHKG1
[12] = test system: PHKG2
[13] = test system: PIK3C2B
[14] = test system: PIK3C2G
[15] = test system: PIK3CA
[16] = test system: PIK3CB
[17] = test system: PIK3CD
[18] = test system: PIK3CG
[19] = test system: T5, PIK4CB
T5 construct: gene PI4KB

[20] = test system: PIKFYVE
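Also: KINOMEscan kinase panel screen.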

SMILES	%Inh [1]	%Inh [2]	%Inh [3]	%Inh [4]	%Inh [5]	%Inh [6]	%Inh [7]	%Inh [8]	%Inh [9]	%Inh [10]	%Inh [11]	%Inh [12]	%Inh [13]	%Inh [14]	%Inh [15]	%Inh [16]	%Inh [17]	%Inh [18]	%Inh [19]	%Inh [20]
O=S(=O)(c1ccc(-c2ccnc3[nH]ccc23)cc1)N1CCCC1 [GSK846226]	20%	15%	7%	0%	0%	0%	24%	0%	24%	27%	0%	10%	3%	0%	8%	0%	0%	14%	23%	0%
O=C1NC(=O)C(N2CCc3ccccc32)=C1c1ccccc1Cl [SB-373598]	55%	0%	3%	1%	17%	0%	4%	32%	9%	0%	0%	23%	1%	0%	0%	0%	10%	12%	0%	0%
CN(C)CCN(C)C(=O)c1cc(-c2ccncc2)c(-c2ccc(Cl)c(O)c2)o1.Cl.Cl [SB-710397]	0%	0%	4%	0%	0%	0%	22%	0%	0%	0%	0%	0%	0%	0%	0%	18%	40%	0%	7%	47%
O=C(Nc1ccccc1)Nc1cccc(Oc2ccc3nccn3n2)c1	0%	29%	0%	5%	0%	98.9%	100%	0%	57%	0%	0%	9%	0%	0%	0%	0%	14%	6%	0%	0%
Cc1cccc(-c2cc(Nc3ccncc3)c3ccccc3n2)n1 [GSK223675]	0%	0%	13%	7%	0%	2%	23%	0%	27%	16%	0%	1%	4%	0%	7%	0%	0%	7%	21%	23%
Cc1cccc(-c2nc(Nc3cccc(C(N)=O)c3)c3ccccc3n2)n1 [GW876019]	0%	0%	0%	0%	0%	0%	5%	0%	20%	0%	0%	8%	0%	44%	0%	0%	48%	0%	0%	16%
NC(=O)c1nnc2ccccc2c1N	4%	0%	6%	0%	7%	12%	9%	7%	14%	5%	0%	10%	40%	14%	40%	0%	39%	44%	1%	4%
Nc1ncnc2[nH]c(-c3ccccc3)nc12 [AH5015]	0%	0%	3%	0%	0%	9%	42%	21%	6%	11%	0%	0%	0%	0%	0%	0%	0%	0%	37%	8%
Cc1ccc(NC(=O)Nc2cccc(Cl)c2)cc1-c1ccc(C(=O)Nc2ccncc2)cc1 [GSK1398468]	0%	1%	0%	0%	0%	43%	99.9%	0%	16%	20%	0%	11%	0%	0%	8%	0%	0%	0%	0%	2%
Nc1nc(-c2nccs2)c(-c2ccnc3ccccc23)s1 [GW693542]	9%	0%	8%	0%	5%	0%	1%	0%	13%	17%	2%	0%	0%	0%	0%	0%	0%	0%	0%	0%
COc1ccccc1-c1ccc2c(NC(=O)C3CC3)n[nH]c2n1 [SB-711239]	54%	4%	1%	0%	27%	0%	0%	13%	9%	2%	1%	0%	0%	45%	0%	25%	23%	0%	0%	17%
Cn1ccc2ncnc(Oc3ccc(Nc4nc5ccccc5[nH]4)cc3)c21	9%	0%	0%	0%	12%	8%	0%	19%	7%	0%	0%	25%	0%	0%	0%	0%	0%	0%	0%	0%
Fc1cccc(COc2nnc(-c3ccc4c(c3)CCO4)o2)c1	38%	17%	8%	6%	0%	28%	0%	0%	7%	2%	0%	0%	0%	0%	0%	14%	17%	7%	0%	24%
Cc1ccc(-c2cc(-c3c[nH]nc3-c3ccccn3)ccn2)cc1 [GW684088]	9%	19%	0%	19%	40%	7%	22%	0%	0%	32%	0%	27%	0%	1%	2%	8%	1%	4%	2%	30%
O=C(Nc1n[nH]c2nc(-c3nccs3)c(Br)cc12)C1CC1 [SB-742251]	0%	0%	45%	18%	26%	0%	14%	0%	4%	14%	0%	0%	0%	0%	0%	0%	0%	0%	0%	14%
Cc1ccc(C(=O)Nc2ccc(Nc3ccnc4cc(-c5ccccn5)ccc34)cc2O)cc1.Cl [GW440146]	8%	0%	0%	0%	24%	54%	86%	0%	26%	18%	0%	0%	0%	0%	0%	0%	100%	0%	0%	4%
COc1cc2nccc(Nc3ccc(NC(=O)c4ccc(C)cc4)c(O)c3)c2cc1OC.Cl [GW440132]	0%	0%	4%	0%	19%	12%	69%	0%	26%	85%	15%	0%	100%	0%	100%	0%	0%	100%	0%	0%
Fc1cc(Cl)ccc1Nc1ccnc2cc(-c3ccc(CN4CCCCC4)o3)ccc12 [GW560116]	0%	16%	0%	0%	27%	65%	94.8%	100%	0%	18%	0%	0%	0%	0%	0%	0%	0%	0%	0%	0%
COc1ccc(CNC(=O)NC2CCN(c3ccnc(Nc4cc(OC)c(OC)c(OC)c4)n3)C2)cc1 (stereo not drawn) [GSK1379748]	0%	2%	7%	0%	0%	15%	54%	0%	9%	0%	0%	31%	0%	0%	0%	0%	3%	0%	46%	6%
CCCc1ccc(S(=O)(=O)NC2CCN(c3ccnc(Nc4ccc(F)cc4)n3)C2)cc1 (stereo not drawn) [GSK1379715]	0%	0%	0%	0%	19%	0%	16%	82%	0%	1%	0%	0%	0%	0%	0%	0%	34%	0%	0%	0%
O=c1cc(N2CCOCC2)nc2n(Cc3cccc(Cl)c3Cl)ccn12 [GSK2286295]	0%	22%	6%	15%	13%	0%	37%	0%	23%	2%	0%	19%	22%	0%	20%	98.7%	89%	50%	0%	0%
